G9a block = qHTS Assay for Inhibitors of Histone Lysine Methyltransferase G9a; AID 504332, 2011; Potency, µM (titrated, usually from 102 µM), without a hit: top-dose activity, negative = inhibition, most hits filed as inhibitors; G9a H3K9 monomethylation, AlphaScreen, 2 h; 350,000 compounds, 8.8% hits; note: % is set by controls: 0 for no effect and ±100 for the full control effect; nearly all actives have a fitted effect of over 75% in size
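AlphaScreen detection with an anti-monomethyl H3K9 antibody quantified product after a 2 h room-temperature reaction containing 500 nM biotinylated H3K9 peptide, 20 µM SAM and 20 nM enzyme, which had been preincubated 15 min with compound.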
TDP1 inh = qHTS Assay for Inhibitors of Tyrosyl-DNA Phosphodiesterase (TDP1). recombinant TDP1, AlphaScreen DNA substrate cleavage. 350,000 compounds, 0.28% hits. Potency, µM (doses to about 130 µM), inactives show at the highest dose activity change, negative = inhibition, most hits filed as inhibitors. Tyrosyl-DNA phosphodiesterase 1 (Homo sapiens), Q9NUW8; note: % is set by controls: 0 for no effect and ±100 for the full control effect; nearly all actives have a fitted effect of over 40% in size
Target sequence (Q9NUW8 whole entry, looked up): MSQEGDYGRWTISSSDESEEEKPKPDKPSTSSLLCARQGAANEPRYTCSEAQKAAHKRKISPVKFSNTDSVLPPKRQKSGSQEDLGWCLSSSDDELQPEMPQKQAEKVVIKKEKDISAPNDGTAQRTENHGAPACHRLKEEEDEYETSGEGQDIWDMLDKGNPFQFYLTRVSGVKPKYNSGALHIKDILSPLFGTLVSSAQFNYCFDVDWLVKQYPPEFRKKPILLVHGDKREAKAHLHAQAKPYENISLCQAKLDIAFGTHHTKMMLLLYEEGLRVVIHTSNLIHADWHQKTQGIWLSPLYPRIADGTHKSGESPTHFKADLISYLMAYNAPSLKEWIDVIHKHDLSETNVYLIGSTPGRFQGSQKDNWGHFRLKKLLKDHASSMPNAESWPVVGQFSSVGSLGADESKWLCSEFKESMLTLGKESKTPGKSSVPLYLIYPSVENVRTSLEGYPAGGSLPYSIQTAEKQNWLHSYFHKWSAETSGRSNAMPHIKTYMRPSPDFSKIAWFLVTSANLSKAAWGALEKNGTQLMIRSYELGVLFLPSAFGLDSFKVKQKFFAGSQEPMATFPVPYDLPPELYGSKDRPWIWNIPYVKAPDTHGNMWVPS
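Recombinant E. coli-expressed Tdp1 (1 nM) preincubated with compound 15 min at RT, then 5'-biotin/3'-phosphotyrosine-FITC DNA substrate (15 nM) added for 5 min. AlphaScreen beads (10 ug/ml) added, 10 min RT; tyrosine-FITC cleavage read as signal loss.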
JMJD2A Tudor = qHTS Assay for Inhibitors of JMJD2A-Tudor Domain; Lysine-specific demethylase 4A (Homo sapiens), O75164; AlphaScreen JMJD2A-Tudor / H3K4me3 peptide binding; Potency, µM (titrated, usually from 114 µM), inactives show at the top dose activity change, negative = inhibition, hits mostly inhibitors; 390,000 compounds, 4.4% hits; AID 504339, 2011; note: % is set by controls: 0 for no effect and ±100 for the full control effect; nearly all actives have a fitted effect of over 50% in size
HP1b chromo inh = HTS for Inhibitors of HP1-beta Chromodomain Interactions with Methylated Histone Tails. AlphaScreen HP1-beta / biotin-H3K9me3 peptide binding. 390,000 compounds, 0.56% hits. Potency, µM (highest dose often 114 µM), inactives show top-dose activity change, negative = inhibition, actives largely listed as inhibitors; note: nearly all actives have a fitted effect of over 70% in size
Target sequence (P83916 whole entry, looked up): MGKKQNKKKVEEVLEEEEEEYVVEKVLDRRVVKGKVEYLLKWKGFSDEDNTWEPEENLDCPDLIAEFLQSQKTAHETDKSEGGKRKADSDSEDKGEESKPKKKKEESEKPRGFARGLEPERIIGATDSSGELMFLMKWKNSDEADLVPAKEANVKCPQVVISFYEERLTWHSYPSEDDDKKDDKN
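HP1-beta protein (50 nM final) preincubated 30 min at room temperature with biotinylated H3(1-18)K9me3 peptide (50 nM) in PBS pH 7.4, 0.01% Tween-20, then compound added for 30 min. AlphaScreen streptavidin donor/nickel chelate acceptor beads (10 ug/mL final), 30 min dark, luminescence read.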
Sfp inh = qHTS Assay for Inhibitors of Bacillus subtilis Sfp phosphopantetheinyl transferase (PPTase); Biochemical Sfp PPTase activity, qHTS; 4'-phosphopantetheinyl transferase ffp (Bacillus subtilis), Q9F4F7; Potency, µM, inactives show largest response in the series, negative = inhibition, most hits filed as inhibitors; 310,000 compounds, 3.5% hits;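 note: the enzyme is Sfp with the accession as filed and its product quenches rhodamine fluorescence; 0% = enzyme reaction without inhibitor and -100% = no enzyme wells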
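Fluorescence-quenching assay with 15 nM Sfp, 5 uM rhodamine-CoA and 12.5 uM BHQ-2-labelled ybbR peptide in pH 7.6 Hepes/MgCl2 buffer. Enzyme was pre-incubated with compound for 15 min at room temperature. Rate was taken from the 30-min fluorescence change (525/598 nm).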
BAZ2B block = qHTS Assay for Inhibitors of BAZ2B. Bromodomain adjacent to zinc finger domain protein 2B (Homo sapiens), Q9UIF8. AlphaScreen BAZ2B-H3K14Ac peptide displacement. Potency, µM (highest dose often 114 µM), inactives show at the top dose activity change, negative = inhibition, most hits filed as inhibitors. 360,000 compounds, 4.4% hits. AID 504333, 2011; note: % is set by controls: 0 for no effect and ±100 for the full control effect; nearly all actives have a fitted effect of over 60% in size
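Complex of BAZ2B and biotin-H3K14Ac (50 nM apiece) forms over 30 min at RT, then faces library compounds up to 110 uM for another 30 min; AlphaScreen beads added, 20 min dark incubation, luminescence read.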
Active calls of the source: *; u = inconclusive; x = no result given; [ ] = remark or other dose. Hits are enriched below; roughly 12% of the tested compounds scored in any of these assays. Calls come from the whole dose curve; as a rule, active = well fitted curve in the direction sought with a large enough effect; inconclusive = small, poorly fitted or top-dose-only effect, or another doubt; inactive = no such curve, though single readings can be large; an effect the other way counts as inactive or inconclusive. Potency is the fitted concentration of half-maximal effect.

SMILES | G9a block | TDP1 inh | JMJD2A Tudor | HP1b chromo inh | Sfp inh | BAZ2B block
O=C(NNC(=S)NC(=O)c1ccccc1Cl)c1cccc([N+](=O)[O-])c1 | 35.5µM* | x | -14.6% | -0.7% | 16.7% | 3.4%
O=C(O)CCN1C(=O)S/C(=C\c2cccnc2)C1=O | 70.8µM* | 0.0% | -10.6% | 31.5% | 10.5% | u
Cc1ccc(CNS(=O)(=O)c2c(C(=O)N3CCCCCC3)c(C)n(C)c2C)cc1 | 21.3% | 7.2% | u | -10.4% | 9.0% | -21.0%[57.1 µM]
O=c1oc2ccc3ccccc3c2cc1-c1nnc(Nc2ccc(F)cc2)s1 | -4.7%[59 µM] | -3.1%[12.3 µM] | -11.1% | 32.9% | x | 0.1%
CCS(=O)(=O)C1=NN2C(=N)/C(=C\c3ccc(OS(=O)(=O)c4ccccc4)c(OC)c3)C(=O)N=C2S1 | -5.5%[0.0925 µM] | -16.7% | x | x | -22.2% | 56.2µM*
Cc1ccc2nc(-c3c[nH]c4ccccc34)c(Nc3ccc(F)cc3)n2c1 | u | 7.3% | u | -8.4% | x | -34.4%
CCc1ccc(Nc2ccc(S(=O)(=O)N3CCOCC3)cc2[N+](=O)[O-])cc1 | 28.2µM* | 8.1% | 11.2µM* | u | 15.9% | 11.2µM*
CCCNC(=O)Cn1ncc2c3ccccc3n(CCC)c2c1=O | 4.4%[59 µM] | 3.7% | 3.6% | 31.8% | x | 0.7%
O=C(CCN1C(=O)/C(=C\c2ccccc2)SC1=S)NNC(=O)c1cccnc1 | 1.5% | 3.2% | -11.2% | 40.9% | -0.1% | -1.2%
O=C(Nc1cc(S(=O)(=O)N2CCOCC2)ccc1O)c1ccc2c(c1)S(=O)(=O)c1ccccc1C2=O | 4.47µM* | 5.5% | u | u | 20µM* | u
CC1CN(c2cc(=O)n(-c3ccccc3)c(=O)[nH]2)CC(C)O1 (stereo not given) | 39.8µM* | -5.2% | 0.7% | 10.4% | 6.0% | 10.2%
CC(C)=CCC/C(C)=C/CNC(=O)CC1C[C@H](C(=O)N2CCOCC2)[C@@]2(C)c3[nH]c4ccccc4c3CCN2C1=O (stereo not given in full) | x | 5.7% | u | 1.4% | x | x
CC1=NN(C(C#N)c2c(C)nn(Cc3ccccc3)c2C)C(C)(C)C1 (stereo not given) | 35.5µM* | 6.0% | u | 28.9% | 17.5% | -4.6%
COCCNC(=O)CSc1nc2scc(-c3ccccc3)c2c(=O)[nH]1 | 50.1µM* | 3.1% | -10.2% | 14.5% | 16.0% | -23.3%
COc1cccc(C2CC(c3ccc(Br)cc3)=NN2C(=O)c2ccncc2)c1OC (stereo not given) | 35.6%[59 µM] | 6.2% | u | -3.3% | -15.9% | 31.6µM*
COc1cc2c(cc1OC)[C@H](C)N(CC1C(=O)O[C@@H]3C[C@@]4(C)CCC[C@H](C)[C@@]45OC5[C@H]13)CC2 (stereo not given in full) | x | 5.6% | x | x | 3.1% | x
O=C(O)/C=C/C(=O)NC1CCS(=O)(=O)C1 (stereo not given) | 3.16µM* | 5.6% | -6.6% | 56.9% | -4.4% | u
O=C(NNc1nc2ccc(F)cc2s1)c1cccc(F)c1 | u | -3.5% | -15.2% | 24.1% | -5.6% | 7.4%
CNc1nc(-c2ccccc2C)nc2ccccc12 | -1.5%[0.501 µM] | x | x | x | u | x
CC(C)C[C@H](NC(=O)c1[nH]cnc1C(=O)N[C@@H](C)C(=O)OC(C)(C)C)C(=O)OC(C)(C)C | 26.5%[12.7 µM] | 4.7% | -17.9% | 45.6% | 33.3% | 8.9%
COc1cccc(CN2CCN(c3ncccn3)CC2)c1OC | u | x | 28.2µM* | u | -20.4% | 50.1µM*
Cc1cc(C)c(NC(=S)N(CCN(C)C)Cc2cccs2)c(C)c1 | -4.3%[59 µM] | 5.3% | -29.5% | 18.6% | -14.9% | -36.4%
Cc1cccc(C(=O)NC2CCN(C(=O)Nc3ccccc3C)CC2)c1 | -1.9% | 0.0% | 0.7% | 10.5% | 5.2% | 3.5%
CN1CCN(C(=S)NC(=O)/C=C/c2cccs2)CC1 | 50.1µM* | 5.7% | u | 23.5% | -7.2% | -17.3%
CCCCn1c(=S)[nH]c2cc(S(=O)(=O)N3CCOCC3)ccc21 | x | 0.8% | u | 42.0% | x | x
SMILES | G9a block | TDP1 inh | JMJD2A Tudor | HP1b chromo inh | Sfp inh | BAZ2B block
Cc1nnc(SCC2=C(C(=O)O)N3C(=O)C(NC(=O)c4cc(F)c(F)cc4Cl)C3SC2)s1 (stereo not given) | 28.2µM* | u | -25.8% | 9.5% | 50.1µM* | 79.4µM*
COc1ccc(NC(=S)Nc2ccccn2)cc1 | 39.8µM* | 3.1% | -7.7% | 37.6% | -4.2% | -32.9%
COCCn1c(=O)c(-c2cccs2)nc2cnc(Oc3cccc(Cl)c3)nc21 | 11.7%[12.7 µM] | x | x | x | 4.7% | x
CCOc1cccc(CC(=O)NCc2ccc3c(c2)CCN3C(=O)c2cccc(C)c2)c1OCC | -38.5%[59 µM] | 3.8% | -28.5% | 32.2% | x | -26.3%
Cc1ccc(Sc2cc(NCCCO)c([N+](=O)[O-])c3nonc23)cc1 | 50.1µM* | 1.9% | -11.8%[11.4 µM] | -5.4% | -24.1% | -25.1%
COc1ccccc1CNC(=O)CCC1N=C2c3ccccc3N=C(SCC(=O)NCCc3ccc(OC)c(OC)c3)N2C1=O (stereo not given) | 25.6%[59 µM] | -0.5% | -15.7% | 5.5% | x | -36.0%
Cc1cccc(NC(=O)CN(CC2CCCO2)C(=O)c2cc3ccccc3o2)c1C (stereo not given) | -18.5% | -0.4% | -21.4% | 10.9% | x | 2.5%
COc1cccc(OC)c1C(=O)NC(=S)Nc1ccc2c(c1)OCCO2 | 56.2µM* | 4.8% | u | -0.9% | 5.7% | -26.3%
CCN(CC)CCOc1c(Br)ccc2c1sc1nc3n(c(=O)c12)CCC3 | 50.1µM* | x | -16.2% | 23.1% | 0.1% | -8.8%
COc1ccc(C)c2sc(N(Cc3cccnc3)C(=O)COc3ccccc3)nc12 | 1.4%[59 µM] | 7.8% | -11.0% | 35.8% | x | -12.8%
Cc1cc(C)c2c(N)c(C(=O)Nc3ccccc3F)sc2n1 | x | x | -10.8% | 34.2% | 1.8% | 14.2%
NS(=O)(=O)c1ccc(NCC2COc3ccccc3O2)c([N+](=O)[O-])c1 (stereo not given) | 50.1µM* | 4.8% | -31.9% | -20.9% | 12.3% | -35.1%
Cc1ccccc1CNC(=O)C1CCCN(c2nnc(C)c3c(C)n(-c4ccccc4)nc23)C1 (stereo not given) | 56.2µM* | 79.4µM* | u | 14.4% | -8.1% | u
O=C(Nc1ccc(F)cc1)c1cccc(N2C(=O)C3C4C=CC(C5CC45)C3C2=O)c1 (stereo not given) | -5.3% | 3.1% | -12.3% | 19.4% | 1.7% | -11.2%
O=C1CCc2cc(S(=O)(=O)NC(C(=O)Nc3cccc(F)c3)c3ccccc3)ccc2N1 (stereo not given) | -4.6%[59 µM] | 8.1% | -3.7% | 55.4% | x | -3.3%[57.1 µM]
COc1ccc2c(c1)-c1nc(NC(=O)c3cccc(Br)c3)sc1CC2 | u | -4.2% | -29.6% | 42.8% | x | -10.5%
Oc1ccccc1NCC(O)Cn1ccc2ccccc21 (stereo not given) | 28.2µM* | 2.0% | 2.82µM* | -72.5% | -27.4% | 50.1µM*

Compound activity as filed in PubChem BioAssay.
